# Screening data deposited in PubChem by National Center for Advancing Translational Sciences (NCATS).
# Rows were chosen to be rich in hits. Some 21% of all compounds tested hit in one or more screens of this group.
# Shiga toxin inh = A qHTS for Small Molecule Inhibitors of Shiga Toxin. 290,000 compounds, 9.2% hits. Vero cells, Shiga toxin protein synthesis inhibition reporter. inhibition, % at 38.7 µM; in the data active = inhibition mostly above about 28%, no sharp cut-off; inactive = mostly below about 43%; note: 0% is about no effect
# Pf growth 48h = Primary qHTS for delayed death inhibitors of the malarial parasite plastid, 48 hour incubation; Potency, µM (doses to about 28.7 µM), for the others: at the top dose activity change, negative = inhibition, actives largely listed as inhibitors; 310,000 compounds, 5.9% hits; P. falciparum luciferase growth in erythrocytes, 48 h; AID 504832, 2011; note: potency is the fitted concentration of half-maximal effect; % is set by controls: 0 for no effect and ±100 for the full control effect
#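 Luciferase-expressing parasites in RBCs, 2% Hct / 0.1% parasitemia final; RPMI 1640 + 0.5% Albumax; 37 C, 5% CO2, one generation; luminescence read-out, lower signal = inhibition.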
# CHX counter = Cycloheximide Counterscreen for Small Molecule Inhibitors of Shiga Toxin | cell reporter, cycloheximide protein synthesis inhibition counterscreen | max response, % | 300,000 compounds, 12% hits | AID 2314, 2010; in the data active = max response mostly above about 13%, no sharp cut-off; inactive = mostly below about 14%; note: read at 38.3 µM for the half of the compounds with a filed dose; 0% is about no effect
# Sm TGR block = qHTS Assay for the Inhibitors of Schistosoma Mansoni Peroxiredoxins; Potency, µM (highest dose often 114 µM), for the others: at the top dose activity change, negative = inhibition, actives largely listed as inhibitors; 360,000 compounds, 3% hits; Schistosoma mansoni thioredoxin glutathione reductase (TGR), Q962Y6; purified TGR, DTNB reduction, TNB absorbance 405 nm; note: potency is the fitted concentration of half-maximal effect; % is set by controls: 0 for no effect and ±100 for the full control effect; nearly all actives have a fitted effect of over 60% in size
#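 Kinetic colorimetric format: TGR-catalysed, NADPH-driven DTNB reduction monitored via TNB absorbance. Enzyme dispensed at 20 nM; compound exposure 15 min at room temperature before reaction start.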
# NS1 function inh = qHTS Assay for Inhibitors of Influenza NS1 Protein Function | AID 2326, 2010 | Potency, µM (series often up to 46.1 µM), for inactives: at the highest dose activity, positive = more growth | 270,000 compounds, 0.4% hits; calls by dose curve; note: potency is the fitted concentration of half-maximal effect; actives are rising curves; nearly all actives have a fitted effect of over 50% in size
#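 In this qHTS, NS1 from influenza A is expressed in budding yeast, where it slows growth. Cells are switched from glucose to 2% galactose medium (pH 6.0, -URA), treated with compound, and growth recovery is read at OD600.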
# Pf growth 96h = Primary qHTS for delayed death inhibitors of the malarial parasite plastid, 96 hour incubation | P. falciparum luciferase reporter growth, 96 h | AID 504834, 2011 | 320,000 compounds, 6.9% hits | Potency, µM (doses to about 28.7 µM), without a hit: at the top dose activity change, negative = inhibition, usual class: inhibitors; note: potency is the fitted concentration of half-maximal effect; % is set by controls: 0 for no effect and ±100 for the full control effect
#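 Compounds incubated with erythrocytes infected by luciferase-expressing P. falciparum (2% hematocrit, 0.05% parasitemia final) for 96 hours, 37 C in 5% CO2. Growth inhibition scored as decreased luciferase luminescence.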
# * marks the source's active call; other numbers are inactive results; i = inactive; ? = inconclusive; / = no result given; [ ] = another dose, or the depositor's remark. Unless noted, calls come from the whole dose curve; as a rule, active = well fitted curve in the direction sought with a large enough effect; inconclusive = small, poorly fitted or top-dose-only effect, or another doubt; inactive = no such curve, though single readings can be large; an effect the other way counts as inactive or inconclusive.
SMILES,Shiga toxin inh,Pf growth 48h,CHX counter,Sm TGR block,NS1 function inh,Pf growth 96h
OCc1cccnc1,-4.9,/,-7.1,/,/,/
N#Cc1ccc(OCC(=O)OCC(=O)NCCC2=CCCCC2)cc1,-9.3,34.4%,-0.4,3.2%,-9.4%,42.2%
CCSC1=N/C(=C\c2ccc(OC)cc2)C(=O)N1,45.6*,52.4%,27.7*,-2.8%,5.0%,-6.8%
CCCC1=C(C(=O)OCC)C(c2ccc(OC)c(CSc3ccccn3)c2)C(C#N)=C(N)O1 (stereo not drawn),-2.4,9.28µM*,5.0,31.6µM*,-4.1%,?
COCO[C@H]([C@@H](C)C=C(Br)Br)[C@@H](C)COCc1ccc(OC)cc1,7.5,/,12.7,/,/,/
CSCCC(NC(=O)CCC(=O)OCC(=O)[C@@]1(O)CCC2[C@@H]3CCC4=CC(=O)C=C[C@]4(C)C3[C@@H](O)C[C@@]21C)C(=O)O (stereo partly drawn),21.1,5.22µM*,1.5,6.9%,1.8%,?
CCOC(=O)Cc1csc(NC(=O)C(C)c2ccc([N+](=O)[O-])cc2)n1 (stereo not drawn),11.8,9.28µM*,-1.2,5.4%,/,22.7%
Cc1ccc(CC(=O)Nc2nccs2)cc1C,12.8,1.2%,14.0,-3.8%,2.3%,?
CCCCSc1nnc2c(n1)OC(c1ccc(Br)s1)N(C(C)=O)c1ccccc1-2 (stereo not drawn),/,/,/,4.9%,/,/
Cc1cc(Cl)ccc1NC(=O)CSc1nnc(-c2ccncc2)n1Cc1ccco1,-18.2,-20.3%,11.0,44.7µM*,3.9%,?
CCCNC(=O)c1oc2ccc3c(c2c1C)C(=O)CC(C)(C)O3,49.9*,94.1%,44.0*,16.7%,-57.8%,/
O=c1c2ccccc2nc2n1C(CSCc1ccc(Cl)cc1Cl)CS2 (stereo not drawn),35.9,6.1%,-2.5,?,1.9%,?
Cn1c(CNC(=O)OC(C)(C)C)n[nH]c1=S,4.4,-1.9%,-2.0,24.2%,2.4%,34.7%
CC(=O)N1CCC(O)(c2cccc(C(F)(F)F)c2)CC1,-18.7,-7.7%,-3.9,8.3%,-2.6%,-6.6%
O=C1NC(Cc2c[nH]c3ccccc23)C(=O)N1Cc1ccc(CN2C(=O)NC(Cc3c[nH]c4ccccc34)C2=O)cc1 (stereo not drawn),-7.8,5.22µM*,0.8,20.8%,?,-19.0%
Cc1ccc(Cn2c(=O)c3cccnc3n(CC(=O)Nc3cc(Cl)ccc3C)c2=O)cc1,/,/,/,6.1%,/,/
CCOc1ccc(NC(=O)c2ccc(NC(=O)COC(=O)Cc3ccc(OC)cc3)cc2)cc1,60.2*,9.0%,17.6,/,8.6%,42.4%
Cc1oc(-c2cccc(Cl)c2)nc1CS(=O)(=O)CC(=O)NC1CCCC1,-8.8,23.2%,-2.9,44.7µM*,-2.7%,?
Cc1cccc2nc(C(=O)Nc3cccc(C(=O)NC4CC4)c3)cn12,/,155.5%,/,-11.7%,/,96.5%
Nc1ccc(N2CCOCC2)c(Cl)c1,-8.7,-15.9%,-1.3,?,5.7%,?
CCCC[C@]12Cc3cc(C#N)ccc3C(O1)c1c(cc(C)n(Cc3ccccc3)c1=O)O2,i,?,0.6,0.8%[22.9 µM],18.9%,?
Cc1ccc(Nc2nc3c(s2)CCC3)c(C)c1,56.5*,-13.5%,32.0*,0.0%,9.5%,-51.8%
CCOc1ccc2nc(N3CCC(C(=O)N4CCN(c5ncccn5)CC4)CC3)sc2c1,38.6,-1.9%,25.7*,-5.4%,-53.1%,?
Cc1cccc(NC(=O)CSc2nc3ccccc3nc2N2CC(C)OC(C)C2)c1 (stereo not drawn),11.1,?,11.4*,9.1%,-5.6%,9.28µM*
Cc1cc(NC(=O)CS(=O)(=O)c2cn(Cc3ccc(F)cc3)c3ccccc23)no1,-2.0,/,-2.7,-13.8%,8.1%,13.1µM*
SMILES,Shiga toxin inh,Pf growth 48h,CHX counter,Sm TGR block,NS1 function inh,Pf growth 96h
CCOC(=O)C1=C(C)OC(N)=C(C#N)C1c1cc2cc(C)ccc2nc1N1CCCCC1 (stereo not drawn),45.5*,?,14.6,3.55µM*,-8.5%,470.9%
O=C(CCc1ccccc1)Nc1ccc2c(c1)C(=O)OC2,28.9,-1.1%,10.4*,6.0%,-3.7%,56.7%
O=C(CN1C(=O)NC2(CCCCC2)C1=O)Nc1ccc2c(c1)OCCCO2,/,423.1%,/,-32.1%,/,480.3%
Cc1cc(C)n(C(=O)CNC(=O)/C=C/c2ccccc2)n1,17.1,0.6%,0.8,5.3%,-3.4%,?
O=C(Nc1ccc(S(=O)(=O)N2CCCC2)cc1)c1cncc(Br)c1,/,?,/,0.3%,/,?
COC(=O)C1=NN(C(=O)c2cccc(Cl)c2)C(O)(C(C)(C)C)C1 (stereo not drawn),91.9*,11.2%,50.9*,0.3%,-29.6%,39.1%
O=C(Nc1cccnc1)c1ccc([N+](=O)[O-])o1,70.7*,?,38.4*,?,-6.2%,0.0%
COC(=O)c1c(NC(=O)c2cc3ccccc3c(=O)o2)sc2c1CCCC2,/,/,/,-3.5%,/,/
O=C(CNC(=O)c1ccccc1)NCCc1ccc(O)c(O)c1,15.3,?,11.9,3.16µM*,10.3%,-4.5%
Cc1cccc(NC(=O)/C=C/c2ccc([N+](=O)[O-])s2)c1,21.0,?,1.3,-1.9%,5.5%,2.62µM*
Brc1ccc(/C=N/Nc2nc3ccccc3o2)cc1,57.3*,75.6%,41.5*,-3.8%,-45.3%,?
CC(=O)C1=C(C)NC(SCC(=O)c2ccc(F)cc2)=C(C#N)C1c1ccco1 (stereo not drawn),5.4,/,4.2,-8.0%[11.4 µM],-67.8%,?
O=C(Cc1cccs1)Nc1ccc(N2CCOCC2)cc1,111.0*,/,24.4*,-10.7%,7.1%,99.4%
COc1cc(NC(=O)c2ccc(Br)o2)ccc1NC(=O)c1ccccc1Cl,11.9,10.4µM*,9.2,-28.6%,?,/
COc1ccc(NC(C)=O)cc1NC(=O)CSc1nnc(-c2ccccc2)n1N,59.6*,-6.5%,17.9,0.1%,0.0%,15.7%
Cc1cc(S(=O)(=O)N2CCOCC2)ccc1OCC(=O)Nc1ccc(F)cc1F,19.0,11.4%,-6.2,4.8%,11.6%,58.0%
Cc1ccc(NC(=O)c2cc(N3C(=O)C=CC3=O)ccc2Cl)cc1C,-3.8,8.4%,7.1,0.794µM*,-21.7%,-13.8%
CN(CC(=O)Nc1ccc(Cl)cc1)C(=O)CCc1c[nH]c2ccccc12,-5.0,18.5%,-3.1,-1.1%,0.5%,15.9%
CCOC(=O)c1c(NC(=O)CN2CCCc3ccccc32)sc(C)c1C,37.8,?,34.0*,-13.3%,3.5%,?
CN1CCN(c2nc(Nc3cccc(C(F)(F)F)c3)nc(N3CCOCC3)n2)CC1,-6.9,2.08µM*,-3.3,10.8%,-31.9%,0.5%
O=C(NCc1ccc(Cl)cc1)c1cc2c(s1)CS(=O)(=O)C2,-5.2,14.2%,-5.7,-5.4%,14.9%,-6.4%
